According to PubChem BioAssay:
Active and inactive are the calls of the source. Unless noted, no rule for the calls is given here.

Legend:
[1] = anti-His antibody binders, primary screen, artefact control for SMM control protein annotation, biochemical, small-molecule microarray, 635 nm fluorescence (AID 1128); details: anti-His Alexa647 antibody binding, higher = more signal;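 also: score merges feature fluorescence with signal-to-noise for each printed compound spot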
[2] = system: Human papillomavirus type 1a E7 protein (residues 1-88); assay: HPV1a E7 small-molecule binders, primary screen, biochemical, small-molecule microarray, residues 1-88, 635 nm (AID 1129); details: small-molecule microarray binding, fluorescence 635 nm; higher = more signal
[3] = target: Focal adhesion kinase 1 (Homo sapiens) (UniProt Q05397); assay: small-molecule microarray binders of FAK, primary screen, biochemical, 635/667 nm fluorescence, BSA, DTT (AID 1130); details: PTK2 binding, 635 nm fluorescence, higher = more signal;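 also: composite of spot emission at 667 nm and signal to noise over triplicate slides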
Focal adhesion kinase 1 (Homo sapiens), sequence (Q05397 whole entry, looked up): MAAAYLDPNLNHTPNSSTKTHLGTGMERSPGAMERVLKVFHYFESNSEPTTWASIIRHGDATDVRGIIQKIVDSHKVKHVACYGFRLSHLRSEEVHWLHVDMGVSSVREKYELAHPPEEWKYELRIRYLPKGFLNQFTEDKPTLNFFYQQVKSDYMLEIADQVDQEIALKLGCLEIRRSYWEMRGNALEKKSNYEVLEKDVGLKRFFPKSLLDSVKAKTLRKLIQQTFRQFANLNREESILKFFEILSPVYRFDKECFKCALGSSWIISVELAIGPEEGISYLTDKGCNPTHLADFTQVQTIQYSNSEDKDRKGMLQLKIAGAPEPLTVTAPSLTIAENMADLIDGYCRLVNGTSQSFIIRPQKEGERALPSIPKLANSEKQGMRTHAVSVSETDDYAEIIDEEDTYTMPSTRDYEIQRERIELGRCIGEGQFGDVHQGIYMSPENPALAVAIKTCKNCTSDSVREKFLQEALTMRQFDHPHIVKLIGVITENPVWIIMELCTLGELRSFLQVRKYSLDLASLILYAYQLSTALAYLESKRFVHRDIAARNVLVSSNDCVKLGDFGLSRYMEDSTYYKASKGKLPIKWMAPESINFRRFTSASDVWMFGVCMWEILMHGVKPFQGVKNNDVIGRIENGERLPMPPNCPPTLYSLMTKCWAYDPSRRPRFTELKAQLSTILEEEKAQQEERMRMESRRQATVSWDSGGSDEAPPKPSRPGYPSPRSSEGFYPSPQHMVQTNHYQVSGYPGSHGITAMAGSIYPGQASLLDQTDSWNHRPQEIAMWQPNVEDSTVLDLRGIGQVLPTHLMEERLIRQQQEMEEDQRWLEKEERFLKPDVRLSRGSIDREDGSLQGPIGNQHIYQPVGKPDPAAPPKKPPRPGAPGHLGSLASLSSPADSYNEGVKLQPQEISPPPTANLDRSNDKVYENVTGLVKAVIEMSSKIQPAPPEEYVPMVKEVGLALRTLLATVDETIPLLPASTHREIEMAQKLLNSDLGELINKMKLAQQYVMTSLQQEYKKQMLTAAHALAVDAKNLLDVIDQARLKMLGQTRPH

[4] = system: Fibrinogen (Alexa647-labelled); assay: fibrinogen binders on compound microarrays, profiling panel, artefact control for SMM control-protein annotation, biochemical, small-molecule microarray, 635/667 nm fluorescence (AID 1131); details: fibrinogen-A647 binding fluorescence, higher = more signal;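 also: z-score merges 667 nm fluorescence with per-spot signal-to-noise over triplicate slides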
[5] = target: Follistatin (Homo sapiens) (UniProt P19883); assay: follistatin binders on small-molecule microarrays, primary screen, biochemical, small-molecule microarray, 635/667 nm fluorescence (AID 1132); details: FST binding, 635 nm fluorescence, higher = more signal
Follistatin (Homo sapiens), sequence (P19883 whole entry, looked up): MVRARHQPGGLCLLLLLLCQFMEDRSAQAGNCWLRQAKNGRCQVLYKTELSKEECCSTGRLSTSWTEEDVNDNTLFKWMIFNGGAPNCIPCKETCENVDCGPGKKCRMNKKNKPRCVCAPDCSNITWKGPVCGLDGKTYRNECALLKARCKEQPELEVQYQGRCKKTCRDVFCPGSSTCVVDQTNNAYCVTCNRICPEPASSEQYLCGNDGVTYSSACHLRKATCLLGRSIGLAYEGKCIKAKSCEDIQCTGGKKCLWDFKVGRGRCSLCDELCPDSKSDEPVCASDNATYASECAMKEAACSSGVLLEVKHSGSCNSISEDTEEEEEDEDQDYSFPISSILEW

[6] = target: Fibroblast growth factor 2 (Homo sapiens) (UniProt P09038); assay: FGF2 binders on small-molecule microarrays, primary screen, biochemical, small-molecule microarray, 635/667 nm fluorescence (AID 1133); details: small-molecule microarray binding, FGF2, fluorescence 635/667; higher = more signal
Fibroblast growth factor 2 (Homo sapiens), sequence (P09038 whole entry, looked up): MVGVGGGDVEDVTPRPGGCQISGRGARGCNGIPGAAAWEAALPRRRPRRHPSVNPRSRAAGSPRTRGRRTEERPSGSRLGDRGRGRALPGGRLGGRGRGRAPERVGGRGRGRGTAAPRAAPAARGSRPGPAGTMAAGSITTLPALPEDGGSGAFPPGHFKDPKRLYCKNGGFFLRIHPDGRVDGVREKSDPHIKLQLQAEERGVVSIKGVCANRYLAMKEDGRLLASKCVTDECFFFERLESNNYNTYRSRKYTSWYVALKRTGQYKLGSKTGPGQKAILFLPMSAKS

[7] = mitochondrial membrane potential change in A549 cells, profiling panel, cell-based, JC-1 fluorescence, basal, 24 h, 100 nL (AID 1138); details: higher = more signal;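 also: A549 lung adenocarcinoma cells under basal conditions with no added stimulus; test concentration not given here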
Lefty1 = Lefty1 binders on small-molecule microarrays, primary screen, biochemical, small-molecule microarray, 635/667 nm fluorescence (AID 1139); details: small-molecule microarray binding, fluorescence 635/667; higher = more signal
[8] = system: wheat germ agglutinin (Triticum aestivum), Alexa647-labelled; assay: wheat germ agglutinin binders on compound microarrays, profiling panel, artefact control for SMM control-protein annotation, biochemical, small-molecule microarray, 635/667 nm fluorescence (AID 1140); details: WGA-A647 binding, 635 nm fluorescence, higher = more signal;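 also: score merges 667 nm feature emission with signal to noise over triplicate slides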
[9] = target: Luciferin 4-monooxygenase (Photinus pyralis) (UniProt P08659); assay: firefly luciferase enzyme inhibitors, primary screen, biochemical, luminescence, purified enzyme, 2006 set (AID 1141); details: SteadyGlo luminescence, 30 min, higher = more signal, called active from +8 up or from −8 down;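 also: cell-free assay with purified firefly luciferase at 100 ng per well in PBS; test concentration not given here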
Luciferin 4-monooxygenase (Photinus pyralis), sequence (P08659 whole entry, looked up): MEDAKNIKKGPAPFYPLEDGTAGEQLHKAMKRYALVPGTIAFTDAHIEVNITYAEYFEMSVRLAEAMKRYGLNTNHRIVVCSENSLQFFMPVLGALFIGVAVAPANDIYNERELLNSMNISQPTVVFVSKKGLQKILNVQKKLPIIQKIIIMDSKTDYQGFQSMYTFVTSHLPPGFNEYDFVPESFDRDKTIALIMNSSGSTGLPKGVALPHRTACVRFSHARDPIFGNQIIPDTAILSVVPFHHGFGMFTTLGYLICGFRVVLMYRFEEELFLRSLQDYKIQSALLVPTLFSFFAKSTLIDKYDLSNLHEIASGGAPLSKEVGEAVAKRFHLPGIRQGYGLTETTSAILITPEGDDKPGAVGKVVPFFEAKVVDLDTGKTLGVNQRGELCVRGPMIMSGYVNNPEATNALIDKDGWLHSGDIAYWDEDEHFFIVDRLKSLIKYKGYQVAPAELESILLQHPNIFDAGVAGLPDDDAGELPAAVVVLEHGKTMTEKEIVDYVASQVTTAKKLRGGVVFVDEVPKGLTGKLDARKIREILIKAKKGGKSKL

[10] = system: Wnt5a (protein binding on small-molecule microarray); assay: Wnt5a binders on small-molecule microarray, primary screen, biophysical, 635/667 nm fluorescence (AID 1142); details: 635 nm fluorescence, higher = more signal;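 also: fluorescence read at 667 nm with signal to noise per printed feature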
[11] = cell viability in Huh7 cells, primary screen, cytotoxicity control for HCV replication inhibitor project, CellTiter-Glo luminescence, basal, 48 h (AID 1143); details: Huh7 HCV replicon, higher = more signal, called active from +8 up or from −8 down;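 also: Huh7 hepatoma cells carrying a hepatitis C replication reporter with no stimulus; test concentration not given here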
[12] = P. aeruginosa biofilm formation inhibitors, primary screen, PAO1 strain, BacTiter-Glo luminescence, LB-PBS (AID 1144); details: 12 h, higher = more signal
[13] = CREB reporter modulators without forskolin, primary screen, cell-based, PC12, CRE-LacZ reporter, unstimulated (AID 1145); details: no forskolin, luminescence, 4.5 h, higher = more signal, called active from +8 up or from −8 down
[14] = CREB reporter modulators under forskolin, primary screen, cell-based, PC12, CRE-LacZ reporter, forskolin-stimulated (AID 1146); details: luminescence, 4.5 h, higher = more signal, called active from +8 up or from −8 down;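 also: PC12 cells with 6xCRE LacZ reporter stimulated by forskolin 10 µM; beta-galactosidase reporter signal reflecting CREB driven transcription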
[15] = target: Streptavidin (Streptomyces avidinii) (UniProt P22629); assay: streptavidin binders on small-molecule microarray, primary screen, artefact control for SMM compound annotation, biophysical, 635/667 nm fluorescence (AID 1147); details: streptavidin binding, higher = more signal;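 also: signal reflects streptavidin binding to arrayed compounds as a control protein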
Streptavidin (Streptomyces avidinii), sequence (P22629 whole entry, looked up): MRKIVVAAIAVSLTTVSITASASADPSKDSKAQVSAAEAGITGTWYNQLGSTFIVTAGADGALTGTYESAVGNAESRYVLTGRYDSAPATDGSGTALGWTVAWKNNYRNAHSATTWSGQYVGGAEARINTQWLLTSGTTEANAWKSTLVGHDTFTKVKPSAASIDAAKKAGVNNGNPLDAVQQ

[16] = small-molecule binders of probe aInhba, primary screen, biochemical, small-molecule microarray, 635/667 nm fluorescence (AID 1148); details: higher = more signal;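 also: score merges 667nm spot fluorescence with signal-to-noise for antibody binding to printed compounds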
Torsin-1A (Homo sapiens) [17] = target: Torsin-1A (Homo sapiens) (UniProt O14656); assay: torsin A binders from cell lysate, primary screen, small-molecule microarray, wild-type, 635/667 nm (AID 1149); details: COS7 hTOR1A-WT lysate, 635 nm fluorescence, higher = more signal
Torsin-1A (Homo sapiens), sequence (O14656 whole entry, looked up): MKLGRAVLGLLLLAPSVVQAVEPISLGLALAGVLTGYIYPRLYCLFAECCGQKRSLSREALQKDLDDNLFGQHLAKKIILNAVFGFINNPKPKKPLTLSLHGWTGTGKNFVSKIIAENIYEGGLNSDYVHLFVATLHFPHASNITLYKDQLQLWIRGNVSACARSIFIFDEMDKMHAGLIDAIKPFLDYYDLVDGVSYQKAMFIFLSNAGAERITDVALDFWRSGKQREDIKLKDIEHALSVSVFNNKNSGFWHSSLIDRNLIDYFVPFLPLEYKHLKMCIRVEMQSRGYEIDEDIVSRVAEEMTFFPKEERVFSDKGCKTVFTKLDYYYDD

Torsin-1A (Homo sapiens) [18] = target: Torsin-1A (Homo sapiens) (UniProt O14656); assay: small-molecule binders of mutant TOR1A in lysate, primary screen, cell lysate, small-molecule microarray, COS7 lysate, 635/667 nm fluorescence (AID 1150); details: COS7 hTOR1A mutant lysate, 635 nm fluorescence, higher = more signal;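 also: score pools 667 nm emission and signal to noise measuring lysate protein binding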
[19] = system: Sonic hedgehog protein (Shh); assay: small-molecule binders of Shh protein, primary screen, biochemical, small-molecule microarray, 635/667 nm fluorescence (AID 1151); details: small-molecule microarray binding, 635 nm fluorescence; higher = more signal;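 also: Shh protein binding to compounds spotted on small-molecule microarray slides; score combines spot fluorescence intensity with signal-to-noise across triplicate slides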

| Compound | composite z-score [1] | composite z-score [2] | composite z-score [3] | composite z-score [4] | composite z-score [5] | composite z-score [6] | z-score [7] | composite z-score (Lefty1) | composite z-score [8] | z-score [9] | composite z-score [10] | z-score [11] | z-score [12] | z-score [13] | z-score [14] | composite z-score [15] | composite z-score [16] | composite z-score (Torsin-1A (Homo sapiens) [17]) | composite z-score (Torsin-1A (Homo sapiens) [18]) | composite z-score [19] |
| --- | --- | --- | --- | --- | --- | --- | --- | --- | --- | --- | --- | --- | --- | --- | --- | --- | --- | --- | --- | --- |
| CC[C@H]1C2=C3C(CC[C@H]4C(OCc5ccc(F)cc5C(F)(F)F)OC[C@](C)([C@@H]34)N(C(=O)OC(C)(C)C)C2)C(COC(C)=O)C1COC(C)=O (stereo not given in full) | 1.3 | 1.17 | 0.178 | 0.945 | 0.165 | -1.19 | 1.74 | -0.256 | 0.509 | 1.17 (inactive) | 0.374 | -1.35 (inactive) | 0.729 (inactive) | 0.204 (inactive) | 1.3 (inactive) | 1.3 | 0.214 | 0.129 | 0.168 | -1.2 |
| CC(C)c1ccc(NN2C(C(O)C(C)c3ccccc3)C=CC3C(=O)N(c4ccccc4)C(=O)C32)cc1 (stereo not given) | 1.63 | 1.17 | 0.531 | 0.988 | 1.2 | 0.558 | -0.864 | 0.155 | 1.19 | 0.222 (inactive) | 0.981 | 0.0469 (inactive) | -0.692 (inactive) | 0.619 (inactive) | 0.939 (inactive) | 2.11 | 0.864 | 0.326 | 1.12 | 0.461 |
| O=C1N(Cc2ccccc2)c2ccccc2C[C@@]12N=C(c1ccc(OCCCO)cc1)O[C@H]2c1ccccc1 | 1.81 | 1.13 | 0.791 | 0.209 | 1.33 | 1.39 | -0.518 | 0.309 | 0.294 | -2 (inactive) | 0.378 | -3.89 (inactive) | -0.34 (inactive) | 1.87 (inactive) | -0.483 (inactive) | 0.798 | -0.0963 | -0.133 | 0.318 | 1.34 |
| CC(C)c1ccc(NN2C(C(O)C3CCCCC3)C=CC3C(=O)N(c4ccccc4)C(=O)C32)cc1 (stereo not given) | 1.04 | 1.21 | 0.401 | 0.987 | 0.946 | 0.66 | 0.257 | 1.29 | 1.27 | -1.36 (inactive) | 0.283 | -0.575 (inactive) | -1.15 (inactive) | 0.0467 (inactive) | 0.337 (inactive) | 1.88 | 0.0968 | -0.147 | 0.316 | 0.771 |
| COC(=O)[C@@]1(Cc2ccc(F)cc2)[C@H]2c3cc(C(=O)N4CCCC4)n(CCc4c[nH]c5cc(F)ccc45)c3C[C@H]2CN1C(=O)c1ccccc1 | 1.43 | 1.26 | 1.16 | 0.999 | 1.13 | 0.296 | 0.592 | 0.293 | 0.832 | 2.41 (inactive) | 1.43 | -2.66 (inactive) | 0.449 (inactive) | 0.197 (inactive) | 0.654 (inactive) | 1.12 | 0.0049 | 1.2 | 1.29 | 0.0034 |
| C=C(C(=O)CC[C@@H](OC(=O)c1ccccc1-c1ccccc1C(=O)O)c1cccc(OCCO)c1)C(C)C | 0.256 | -0.481 | -0.285 | -0.0661 | 1.53 | 1.54 | 0.282 | 1.69 | 0.58 | -1.62 (inactive) | 0.655 | 0.954 (inactive) | -0.417 (inactive) | 2.16 (inactive) | 2.88 (inactive) | -0.364 | 0.0391 | 2.85 | 1.59 | 1.95 |
| COc1ccc([Si](C)(C)[C@H]2[C@H](CC(=O)N3CCC[C@H]3CO)O[C@@]3(C(=O)N(Cc4cccc(N5CCCCC5=O)c4)c4ccccc43)[C@@H]2C)cc1 | 0.999 | 0.989 | 0.79 | 0.732 | 1.08 | 1.52 | 3.51 | 1.36 | 0.442 | -1.5 (inactive) | -0.108 | -1.39 (inactive) | -0.00805 (inactive) | 2.88 (inactive) | -0.314 (inactive) | 0.233 | -0.128 | 0.593 | 0.812 | 2.01 |
| COc1ccc(CCNC(=O)[C@@]2(c3ccc([N+](=O)[O-])cc3)CC(=O)N(C3CCCCC3)[C@@H]2c2ccc(CO)cc2I)cc1 | 0.312 | 1.19 | 0.338 | -0.0396 | 1.04 | 1.24 | 3.1 | 0.0241 | 0.402 | -1.28 (inactive) | 1.07 | -4.72 (inactive) | 1.02 (inactive) | 0.441 (inactive) | 0.0398 (inactive) | -0.0827 | -0.0695 | 0.628 | 0.0294 | 0.575 |
| CC[C@@H](O[Si](C#C[Si](C(C)C)(C(C)C)C(C)C)(C(C)C)C(C)C)c1cn([C@H](C)c2ccccc2)nn1 | 0.176 | 0.57 | 0.0506 | -0.0116 | 0.548 | 0.335 | -0.213 | 0.573 | 0.094 | -0.268 (inactive) | -0.026 | 0.428 (inactive) | -0.0357 (inactive) | -0.374 (inactive) | 0.266 (inactive) | 0.693 | -0.0044 | 0.398 | 0.458 | 0.634 |
| O=C1C2C=CC(C(O)c3ccccn3)N(Nc3ccc([N+](=O)[O-])cc3)C2C(=O)N1c1ccccc1 (stereo not given) | 0.344 | 1.16 | 0.427 | 1.02 | 0.336 | 0.292 | -0.378 | -0.43 | 1.05 | 0.654 (inactive) | 0.333 | -0.476 (inactive) | -0.277 (inactive) | 0.379 (inactive) | -0.0636 (inactive) | 1.24 | 0.0589 | -0.146 | 0.098 | 0.04 |
